{
  "source": "PubChem BioAssay (NCATS)",
  "key": {"[1]": {"system": "CRL-7250", "assay": "Cytotoxic Profiling of Annotated Libraries Using Quantitative High-Throughput Screening (AID 1296008); note: potency is the fitted concentration of half-maximal effect", "conditions": "Five cell lines viability, CellTiter-Glo ATP luminescence, 48-72 h; max response: hits give low values", "in_short": "(§1)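 Cytotoxicity was measured as CellTiter-Glo ATP luminescence, read after 10 min at room temperature. Compound treatment of the cells lasted 48 or 72 hr at 37 degrees Celsius in a qHTS format.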"}, "[2]": {"system": "HaCat", "assay": "Cytotoxic Profiling of Annotated Libraries Using Quantitative High-Throughput Screening (AID 1296008)", "conditions": "Five cell lines viability, CellTiter-Glo ATP luminescence, 48-72 h; max response: hits give low values", "in_short": "as §1"}, "[3]": {"system": "KB-3-1", "assay": "Cytotoxic Profiling of Annotated Libraries Using Quantitative High-Throughput Screening (AID 1296008)", "conditions": "Five cell lines viability, CellTiter-Glo ATP luminescence, 48-72 h; max response: hits give low values", "in_short": "as §1"}, "[4]": {"system": "NIH3T3", "assay": "Cytotoxic Profiling of Annotated Libraries Using Quantitative High-Throughput Screening (AID 1296008)", "conditions": "Five cell lines viability, CellTiter-Glo ATP luminescence, 48-72 h; max response: hits give low values", "in_short": "as §1"}, "[5]": {"system": "N140", "assay": "qHTS profiling for inhibitors of Plasmodium falciparum proliferation (AID 504749)", "conditions": "P. falciparum in erythrocytes, SYBR Green DNA, 72 h; series mostly up to 28.7 µM", "in_short": "(§2)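 In a 72 h erythrocytic culture (37 C, humidified, 5% CO2) at 2.5% hematocrit and 0.3% starting parasitemia, compounds were tested; SYBR Green I in detergent lysis buffer stained parasite DNA overnight.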"}, "[6]": {"system": "P93_24", "assay": "qHTS profiling for inhibitors of Plasmodium falciparum proliferation (AID 504749)", "conditions": "P. falciparum in erythrocytes, SYBR Green DNA, 72 h; series mostly up to 28.7 µM", "in_short": "as §2"}, "[7]": {"system": "P94_40", "assay": "qHTS profiling for inhibitors of Plasmodium falciparum proliferation (AID 504749)", "conditions": "P. falciparum in erythrocytes, SYBR Green DNA, 72 h; series mostly up to 28.7 µM", "in_short": "as §2"}, "[8]": {"system": "PAD", "assay": "qHTS profiling for inhibitors of Plasmodium falciparum proliferation (AID 504749)", "conditions": "P. falciparum in erythrocytes, SYBR Green DNA, 72 h; series mostly up to 28.7 µM", "in_short": "as §2"}, "[9]": {"system": "PC15", "assay": "qHTS profiling for inhibitors of Plasmodium falciparum proliferation (AID 504749)", "conditions": "P. falciparum in erythrocytes, SYBR Green DNA, 72 h; series mostly up to 28.7 µM", "in_short": "as §2"}, "[10]": {"system": "PC26", "assay": "qHTS profiling for inhibitors of Plasmodium falciparum proliferation (AID 504749)", "conditions": "P. falciparum in erythrocytes, SYBR Green DNA, 72 h; series mostly up to 28.7 µM", "in_short": "as §2"}, "[11]": {"system": "PC49", "assay": "qHTS profiling for inhibitors of Plasmodium falciparum proliferation (AID 504749)", "conditions": "P. falciparum in erythrocytes, SYBR Green DNA, 72 h; series mostly up to 28.7 µM", "in_short": "as §2"}, "[12]": {"system": "SC27B", "assay": "qHTS profiling for inhibitors of Plasmodium falciparum proliferation (AID 504749)", "conditions": "P. falciparum in erythrocytes, SYBR Green DNA, 72 h; series mostly up to 28.7 µM", "in_short": "as §2"}, "[13]": {"system": "TAB109", "assay": "qHTS profiling for inhibitors of Plasmodium falciparum proliferation (AID 504749)", "conditions": "P. falciparum in erythrocytes, SYBR Green DNA, 72 h; series mostly up to 28.7 µM", "in_short": "as §2"}, "[14]": {"system": "TAB113", "assay": "qHTS profiling for inhibitors of Plasmodium falciparum proliferation (AID 504749)", "conditions": "P. falciparum in erythrocytes, SYBR Green DNA, 72 h; series mostly up to 28.7 µM", "in_short": "as §2"}, "[15]": {"system": "TAB165", "assay": "qHTS profiling for inhibitors of Plasmodium falciparum proliferation (AID 504749)", "conditions": "P. falciparum in erythrocytes, SYBR Green DNA, 72 h; series mostly up to 28.7 µM", "in_short": "as §2"}, "[16]": {"system": "CRL-7250", "assay": "qHTS assay to identify novel small-molecules to repurpose for Merkel cell carcinoma treatment (AID 1296009)", "conditions": "MCC and control cell lines, CellTiter-Glo viability, 72 h; at 44.8 µM (top of the series) unless noted", "in_short": "(§3)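 Cell viability measured by CellTiter-Glo following 72 hr compound treatment at 37 degree celsius, with NPC and MIPE libraries tested in 8- and 11-point concentration series.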"}, "[17]": {"system": "W2", "assay": "qHTS profiling for inhibitors of Plasmodium falciparum proliferation (AID 504749)", "conditions": "P. falciparum in erythrocytes, SYBR Green DNA, 72 h; series mostly up to 28.7 µM", "in_short": "as §2"}, "[18]": {"system": "HEK293", "assay": "Cytotoxic Profiling of Annotated Libraries Using Quantitative High-Throughput Screening (AID 1296008)", "conditions": "Five cell lines viability, CellTiter-Glo ATP luminescence, 48-72 h; max response: hits give low values", "in_short": "as §1"}, "[19]": {"system": "HACAT", "assay": "qHTS assay to identify novel small-molecules to repurpose for Merkel cell carcinoma treatment (AID 1296009)", "conditions": "MCC and control cell lines, CellTiter-Glo viability, 72 h; at 44.8 µM (top of the series) unless noted", "in_short": "as §3"}},
  "note": "Values joined by “and” are separate entries in the source; they are usually repeats but may differ in a detail not shown here. Equal values may be shown once. Inconclusive results are not listed. A call without a number means that no potency is given here. A number with no mark means an inactive call. Active and inactive are the calls of the source. Calls come from the whole dose curve; as a rule, active = well fitted inhibition curve with a large enough effect; inconclusive = small, poorly fitted or top-dose-only effect; inactive = flat fitted curve, though single readings scatter. Note: nearly all actives have a fitted effect of over 60% in size.",
  "data": [
    {"compound": "CCCN(CCC)CCc1c[nH]c2ccccc12", "values": [
      {"measurement": "max response", "setting": "[1]", "value": -1.07, "unit": "%"},
      {"measurement": "max response", "setting": "[2]", "value": -5.54, "unit": "%"},
      {"measurement": "max response", "setting": "[3]", "value": -20.7, "unit": "%"},
      {"measurement": "max response", "setting": "[4]", "value": 3.34, "unit": "%"}
    ]},
    {"compound": "CC(C)(C)OC(=O)c1ncn2c1[C@@H]1CCCN1C(=O)c1c(Br)cccc1-2", "values": [
      {"measurement": "Potency", "setting": "[5]", "value": "inactive"},
      {"measurement": "Potency", "setting": "[6]", "value": "inactive"},
      {"measurement": "Potency", "setting": "[7]", "value": "inactive"},
      {"measurement": "Potency", "setting": "[8]", "value": "inactive"},
      {"measurement": "Potency", "setting": "[9]", "value": "inactive"},
      {"measurement": "Potency", "setting": "[10]", "value": "inactive"},
      {"measurement": "Potency", "setting": "[11]", "value": "inactive"},
      {"measurement": "Potency", "setting": "[12]", "value": "inactive"},
      {"measurement": "Potency", "setting": "[13]", "value": "inactive"},
      {"measurement": "Potency", "setting": "[14]", "value": "inactive"},
      {"measurement": "Potency", "setting": "[15]", "value": "inactive"},
      {"measurement": "outcome", "setting": "[1]", "value": "inactive"},
      {"measurement": "max response", "setting": "[2]", "value": 3.04, "unit": "%"},
      {"measurement": "max response", "setting": "[3]", "value": -1.12, "unit": "%"},
      {"measurement": "outcome", "setting": "[4]", "value": "inactive"},
      {"measurement": "outcome", "setting": "[16]", "value": "inactive"}
    ]},
    {"compound": "C[C@@H]1C[C@@H]([C@H](O)CC2CC(=O)NC(=O)C2)C(=O)[C@@H](C)C1", "values": [
      {"measurement": "Potency", "setting": "[1]", "value": "1.33 µM (active) and 833 nM (active)"},
      {"measurement": "Potency", "setting": "[2]", "value": "2350 nM (active)"},
      {"measurement": "Potency", "setting": "[3]", "value": "3.66 µM (active) and 1.48 µM (active)"},
      {"measurement": "Potency", "setting": "[4]", "value": "473 nM (active) and 235 nM (active)"}
    ]},
    {"compound": "CC(=O)OC1(c2ccccc2)CCN(CCc2ccccc2)CC1", "values": [
      {"measurement": "max response", "setting": "[2]", "value": -10.1, "unit": "%"},
      {"measurement": "max response", "setting": "[3]", "value": -24, "unit": "%"},
      {"measurement": "max response", "setting": "[4]", "value": -21.5, "unit": "%"}
    ]},
    {"compound": "Cc1ncc2n1-c1ccc(Cl)cc1C(c1ccccc1F)=NC2", "values": [
      {"measurement": "Potency", "setting": "[5]", "value": "inactive"},
      {"measurement": "Potency", "setting": "[6]", "value": "inactive"},
      {"measurement": "Potency", "setting": "[7]", "value": "inactive"},
      {"measurement": "Potency", "setting": "[8]", "value": "inactive"},
      {"measurement": "Potency", "setting": "[9]", "value": "inactive"},
      {"measurement": "Potency", "setting": "[10]", "value": "inactive"},
      {"measurement": "Potency", "setting": "[11]", "value": "inactive"},
      {"measurement": "Potency", "setting": "[12]", "value": "inactive"},
      {"measurement": "Potency", "setting": "[13]", "value": "inactive"},
      {"measurement": "Potency", "setting": "[14]", "value": "inactive"},
      {"measurement": "Potency", "setting": "[15]", "value": "inactive"},
      {"measurement": "Potency", "setting": "[17]", "value": "inactive"},
      {"measurement": "max response", "setting": "[18]", "value": -4.93, "unit": "%"},
      {"measurement": "outcome", "setting": "[2]", "value": "inactive"},
      {"measurement": "max response", "setting": "[3]", "value": -24.4, "unit": "%"},
      {"measurement": "max response", "setting": "[4]", "value": -10.5, "unit": "%"},
      {"measurement": "outcome", "setting": "[19]", "value": "inactive"}
    ]}
  ]
}
